Source: PubChem BioAssay AID1159580 (chemical genetic matrix, 2015)
“And” between values parts separate entries of the source, which are not always exact repeats. Equal entries are not always repeated. Out of some 5,500 compounds screened, about 2,000 (36%) were called active. Roughly 18% stayed inconclusive and do not appear here. Rule as the data show it: active = normalized growth mostly below about 0.91 (no sharp cut-off); inconclusive = no clear call, values can overlap the other calls; inactive = mostly above about 0.92. Some of the results follow.

Experiment: chemical genetic growth profiling, strain panel (AID 1159580);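 also: tested at 20 µM; growth read once vehicle control cultures reached saturation at 30 °C; 1 = growth at the plate median or of vehicle wells; lower values mean less growth of the strain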
Details: S. cerevisiae deletion strains, growth OD

Measured: normalized growth

C[C@]12CCC3c4ccc(O)cc4CCC3C1CC[C@@H]2O (some centres undefined)
active: locus YBR021W, strain FUR4, active compounds read low 0.783 | locus YDR137W, strain rgp1, active compounds read low 0.83 | locus YDR195W, strain ref2 1.27 [resistant] | locus YDR392W, strain spt3, active compounds read low 0.639 | locus YGL253W, strain hxk2, active compounds read low 0.895 | locus YGR252W, strain gcn5, active compounds read low 0.735 | locus YJL164C, strain tpk1, active compounds read low 0.916
inactive: locus YAL013W, strain DEP1, active compounds read low 1.01 | locus YAL021C, strain ccr4, active compounds read low 0.983 | locus YAL026C, strain drs2, active compounds read low 0.943 | locus YAL030W, strain snc1, active compounds read low 1.01 | locus YBL061C, strain skt5, active compounds read low 0.961 | locus YBR009C, strain hhf1, active compounds read low 0.91 | locus YBR023C, strain chs3, active compounds read low 0.992 | locus YBR171W, strain sec66, active compounds read low 1.01 | locus YBR229C, strain ROT2, active compounds read low 1.01 | locus YBR231C, strain swc5, active compounds read low 0.946 | locus YBR279W, strain paf1, active compounds read low 0.993 | locus YCL011C, strain gbp2, active compounds read low 0.988 | locus YCL016C, strain dcc1, active compounds read low 0.975 | locus YCL029C, strain bik1, active compounds read low 0.996 | locus YCL061C, strain MRC1, active compounds read low 0.988 | locus YCL069W, strain vba3, active compounds read low 1.01 | locus YCR088W, strain abp1, active compounds read low 1.03 | locus YDL005C, strain med2, active compounds read low 1.02 | locus YDL035C, strain GPR1, active compounds read low 0.912 | locus YDL040C, strain nat1, active compounds read low 1.02 | locus YDL074C, strain BRE1, active compounds read low 0.882 | locus YDL101C, strain DUN1, active compounds read low 1 | locus YDL185W, strain tfp1, active compounds read low 0.979 | locus YDL192W, strain arf1, active compounds read low 0.958 | locus YDR001C, strain nth1, active compounds read low 1.03 | locus YDR069C, strain doa4, active compounds read low 1 | locus YDR101C, strain arx1, active compounds read low 0.958 | locus YDR150W, strain NUM1, active compounds read low 1.03 | locus YDR159W, strain sac3, active compounds read low 0.954 | locus YDR162C, strain NBP2, active compounds read low 0.987 | locus YDR297W, strain sur2, active compounds read low 0.992 | locus YDR318W, strain mcm21, active compounds read low 0.996 | locus YDR334W, strain swr1, active compounds read low 1.02 | locus YDR335W, strain msn5, active compounds read low 0.985 | locus YDR388W, active compounds read low 0.997 | locus YDR502C, strain sam2, active compounds read low 0.973 | locus YEL003W, strain gim4, active compounds read low 0.921 | locus YEL037C, strain rad23, active compounds read low 1.02 | locus YEL061C, strain CIN8 (second series), active compounds read low 1.01 | locus YEL061C, strain CIN8, active compounds read low 1.02 | locus YER015W, strain faa2, active compounds read low 0.981 | locus YER016W, strain bim1, active compounds read low 0.969 | locus YER110C, active compounds read low 0.989 | locus YER111C, strain swi4, active compounds read low 1.03 | locus YER155C, strain BEM2 (second series), active compounds read low 1.04 | locus YER155C, strain BEM2, active compounds read low 1.03 | locus YER167W, strain BCK2, active compounds read low 1 | locus YFR010W, strain ubp6, active compounds read low 1 | locus YGL078C, strain dbp3, active compounds read low 0.934 | locus YGL086W, strain mad1, active compounds read low 0.953 | locus YGL167C, strain pmr1, active compounds read low 1.01 | locus YGL173C, strain kem1, active compounds read low 0.968 | locus YGL227W, strain vid30, active compounds read low 1.03 | locus YGL240W, strain doc1, active compounds read low 0.96 | locus YGL248W, strain PDE1, active compounds read low 0.981 | locus YGR078C, strain PAC10, active compounds read low 0.967 | locus YGR135W, strain pre9, active compounds read low 0.949 | locus YHR013C, strain ard1, active compounds read low 0.996 | locus YHR027C, strain rpn1, active compounds read low 1.01 | locus YHR030C, strain SLT2, active compounds read low 1.03 and 0.961 | locus YHR079C, strain IRE1 (second series), active compounds read low 1.01 | locus YHR079C, strain IRE1, active compounds read low 0.954 | locus YHR094C, strain hxt1, active compounds read low 1.01 | locus YHR129C, strain ARP1, active compounds read low 1 | locus YHR142W, strain chs7, active compounds read low 0.891 | locus YHR200W, strain rpn10, active compounds read low 1 | locus YIL066C, strain RNR3, active compounds read low 0.955 | locus YIL073C, strain SPO22, active compounds read low 0.936 | locus YIL125W, strain kgd1, active compounds read low 1 | locus YIR030C, strain dcg1, active compounds read low 1 | locus YJL092W, strain hpr5, active compounds read low 1.03 | locus YJL095W, strain BCK1 (second series), active compounds read low 0.997 | locus YJL095W, strain BCK1, active compounds read low 0.978 and 0.961 | locus YJL115W, strain asf1, active compounds read low 1.02 | locus YJL129C, strain trk1, active compounds read low 0.889 | locus YJL134W, strain LCB3, active compounds read low 1.02 | locus YJL154C, strain vps35, active compounds read low 1.02 | locus YJL166W, strain qcr8, active compounds read low 0.971 | locus YJL168C, strain set2, active compounds read low 0.997 | locus YJL187C, strain SWE1 (second series), active compounds read low 0.966 | locus YJL187C, strain SWE1, active compounds read low 1.01 | locus YJR043C, strain POL32, active compounds read low 0.938
